# Measured values reported in PubChem BioAssay AID463173 (ICCB-Longwood Screening Facility, Harvard Medical School, 2010).
# The campaign covered roughly 52,000 compounds. About 4,300 (8.3%) were called active. This is one part of a sample in which actives are shown more often than they occur. Values without a mark were called inactive. Cut-off read from the data, not from the text of the source: active = survival mostly below about 52% (no sharp cut-off); inactive = mostly above about 56%.
# System: DeltatarO mutant
# Assay: S. aureus survival, RN4220 and DeltatarO strains – OD600, teichoic acid synthesis inhibitors, primary screen (AID 463173)
# Conditions: S. aureus RN4220 wild type/DeltatarO growth, OD600, 18 h, hits give low values, screened at 18.75 µg/mL (by protocol)
row,Compound,survival
1,O=C(CN1C(=O)COc2ccc(S(=O)(=O)N3CCCC3)cc21)N1CCN(c2cccc(C(F)(F)F)c2)CC1,79%
2,Cc1ccc(C)c(CN2C(=O)c3ccccc3Sc3ccc(C(=O)NCc4ccc5c(c4)OCO5)cc32)c1,89%
3,Cc1ccc2oc(C(=O)N(Cc3cccc(F)c3)C3CCS(=O)(=O)C3)c(C)c2c1 (stereo not given),76%
4,Cc1ccccc1-c1noc(CSc2nc3ccccc3[nH]2)n1,57%
5,COc1ccc(NC(=O)c2c(C)oc3ccc(O)c(CN4CCCC(C)C4)c23)cc1 (stereo not given),87%
6,Cc1nn(-c2nc(-c3ccccc3)cc(C(F)(F)F)n2)c(C)c1Cl,5% (active)
7,Cc1ccc(-n2ncc3c(Nc4ccc5c(c4)OCCO5)ncnc32)cc1Cl,117%
8,CC(C)Oc1ccc(CNC(=O)CCCn2c(=O)c3cccn3c3ccccc32)cc1,45% (active)
9,O=C(NCCc1ccccc1)c1ccc2c(c1)N(Cc1c(F)cccc1Cl)C(=O)CS2,54%
10,COc1ccc(-n2cc(C(=O)OCc3ccc(F)c(F)c3)c3ccccc3c2=O)cc1,98%
11,CCCC12CN3CC(C)(CN(C1)C3c1cn(CC)c3ccccc13)C2=O (stereo not given),83%
12,Cc1ccc(C)c(-c2nn(CC(=O)Nc3cc(F)ccc3F)c(=O)c3c2CCCC3)c1,41% (active)
13,COc1ccc(CCNS(=O)(=O)c2ccc(F)c(C(=O)Nc3ccc(Cl)cc3)c2)cc1OC,104%
14,CCc1ccc(S(=O)(=O)NCc2cccn2Cc2cccc(C)c2)cc1,79%
15,CC(C)CCNC(=O)c1ccc2c(c1)N(C)C(=O)c1ccccc1S2,-5% (active)
16,COC(=O)c1cc(S(=O)(=O)N2CCN(c3ccc(F)cc3)CC2)cn1C,-5% (active)
17,CCCOC(=O)c1c(NC(=O)c2nc3ncccn3n2)sc(C(=O)OCC)c1C,68%
18,COc1ccc(-c2cc(C(=O)NCCc3ccc(Cl)cc3)[nH]n2)cc1,72%
19,O=C(CSc1nc(-c2cccc(F)c2)[nH]c1-c1ccccc1)Nc1ccc2c(c1)OCCO2,94%
20,Nc1nonc1/C(=N/O)N1CCCC1,113%
21,COc1ccc(C(=O)N2CCC(c3nc4ccccc4s3)CC2)cc1Cl,62%
22,Cc1ccc2c(c1)N(C(=O)CCC(=O)Nc1ccccc1Cl)CC(C)O2 (stereo not given),105%
23,CC(NC(=O)c1ccc2c(c1)N(Cc1ccc(Cl)cc1)C(=O)c1ccccc1S2=O)c1ccccc1 (stereo not given),73%

row,Compound,survival
1,COc1cc(CN(C(=O)COc2ccc(C)c(C)c2)c2ccccn2)cc(OC)c1OC,71%
2,COc1cccc(C2C(C(=O)Nc3ccc(C)cc3C)=C(C)Nc3c(C(=O)Nc4cccc(C)c4)cnn32)c1OC (stereo not given),94%
3,Cc1noc(-c2ccc(N3CCCCC3C)c([N+](=O)[O-])c2)n1 (stereo not given),108%
4,Cc1ccc2oc(-c3ccc(Cl)cc3)c(O)c(=O)c2c1,72%
5,CCOC(=O)c1cc(-c2ccccc2)n(-c2cccc(C(=O)Nc3cccc(SC)c3)c2)c1C,32% (active)
6,O=C(CSc1nc2c(c(=O)[nH]1)CCC2)Nc1ccccc1C(F)(F)F,72%
7,CCOC(=O)Cc1c(C(=O)OCC)nnc2c(-c3ccccc3)c(C)nn12,75%
8,COc1ccccc1Cn1cc(C(=O)c2ccc(C)cc2)c(=O)c2cc(C)ccc21,112%
9,CCC(C)NC(=O)CSc1nc2c(sc3ccccc32)c(=O)n1CCc1ccc(OC)c(OC)c1 (stereo not given),66%
10,Cc1ccc(-n2nc(C)c3c(C(F)(F)F)cc(-c4cccnc4)nc32)cc1Cl,53%
11,CCOc1cccc(C2c3c(oc4cc(C)c(C)cc4c3=O)C(=O)N2c2nc(C)c(C)s2)c1 (stereo not given),74% (active)
12,COC(=O)c1ccc2c(=O)n(CCCCCC(=O)N3CCN(c4ccc(Cl)cc4)CC3)c(=O)[nH]c2c1,116%
13,FC(F)(F)c1cccc(-c2nnn3c2nc(NC2CCCCC2)c2ccccc23)c1,13% (active)
14,O=C(c1cc(-c2ccccc2)on1)N1CCCCC1,95%
15,COC(=O)c1cc2oc(C)cc2n1Cc1ccc(Br)cc1F,75%
16,CCC(=O)N1CCc2cc(S(=O)(=O)NC(Cc3ccccc3)C(=O)Nc3ccc(C)cc3)ccc21 (stereo not given),64%
17,Cc1ccc(C(=O)O)cc1-n1c(C)ccc1-c1ccccc1,59%
18,COc1ccc(OCCn2cc(C(=O)c3ccco3)c3ccccc32)cc1,56%
19,CCN(C(=O)CSc1nc(-c2ccc(C(C)C)cc2)no1)c1cccc(C)c1,84%
20,Cc1ccc(S(=O)(=O)N2CCCc3cc(NC(=O)c4cccc(Cl)c4)ccc32)cc1,87%
21,COc1ccc(Cn2c(SCc3ccc(C(=O)NC4CCCC4)cc3)nc3cccnc32)cc1,69%
22,O=C(Nc1nccs1)c1cccc(C(=O)Nc2nccs2)c1,98%
23,CC(C)COc1cccc(C(=O)Nc2ccc(-c3nc4ncccc4o3)cc2)c1,65%

row,Compound,survival
1,CCOC(=O)c1cc(-c2ccccc2)n(CCC(=O)NCCc2cccc(C)c2)c1C,58%
2,CCOCCCNC(=O)CN1C(=O)COc2ccc(S(=O)(=O)N3CCCCCC3)cc21,81%
3,Cc1cccc(NC(=O)CSc2nc(-c3cccs3)nc3cc(=O)[nH]n23)c1,87%
4,Cc1ccc(OCC(=O)Nc2ccc(C(=O)OCc3cc(=O)n4nc(C5CC5)sc4n3)cc2)cc1,72%
5,O=c1c2sc3ccccc3c2n(Cc2cccc(Cl)c2)c(=O)n1Cc1ccccc1,66%
6,Cc1c(C=Nc2ccc(Cl)cc2)c(O)n(C)c(=O)c1C#N,74%
7,O=C(O)c1ccc(Nc2nc3ccccc3c3nncn23)cc1,95%
8,COc1ccccc1CNC(=O)CCC1N=C2c3ccccc3N=C(SCC(=O)NCCc3ccccc3)N2C1=O (stereo not given),131%
9,CCCNC(=O)c1cnc2sc(N3CCCCC3)nn2c1=O,99%
10,O=C(CSc1nc2ccccc2n1Cc1ccc(F)c(Cl)c1)N1CCN(c2ccc(F)cc2)CC1,61%
11,COCCCNC(=O)c1[nH]c2ccccc2c1Sc1ccc(C)cc1,69%
12,Cc1ccc(OCC(=O)Nc2ccc3c(c2)sc(=O)n3C)cc1,110%
13,COc1ccc2c(Sc3ccc(Cl)cc3)c(C(=O)NCCCN3CCCCC3)[nH]c2c1,-1% (active)
14,CCCCN(C)C(=O)C1CCC(Cn2c(=O)[nH]c3ccsc3c2=O)CC1 (stereo not given),0% (active)
15,CCOc1ccc(-c2nnc(SCC(=O)c3ccccc3)n2-c2ccccc2)cc1,136%
16,Fc1ccccc1Cc1cn2cc(-c3ccc(Cl)cc3)nc2s1,66%
17,O=C(CSc1nc2ccccc2n1Cc1ccccc1F)NCc1ccccc1,97%
18,COc1ccc(NC(=O)c2ccco2)cc1NC(=O)c1cccc(C)c1OC,37% (active)
19,COc1ccc(CN(Cc2ccco2)c2cnc(S(C)(=O)=O)nc2C(=O)Nc2ccc(F)cc2)cc1,49%
20,COc1cccc(C2C(C(=O)Nc3ccccc3)=C(C)Nc3nc(-c4ccccc4)nn32)c1 (stereo not given),57% (active)
21,COc1ccc(OC)c(-c2cc(C(=O)Nc3cccc(Cl)c3C)no2)c1,2% (active)
22,COCCCn1c(SCC(=O)NCc2ccccc2)nc2c(sc3ccccc32)c1=O,82%
23,O=C(NCC(c1cccnc1)N1CCc2ccccc2C1)C(=O)Nc1ccccc1 (stereo not given),81%

row,Compound,survival
1,Cc1ccc(Cl)cc1N1CCN(C(=O)CCCCCn2c(=O)[nH]c3ccccc3c2=O)CC1,78%
2,CCOc1ccc2[nH]c(=O)c(CN(CC3CCCO3)C(=O)N(CC)CC)cc2c1 (stereo not given),98%
3,Cc1cc(C)cc(NC(=O)Cn2c(=O)n(Cc3ccco3)c(=O)c3oc4ccccc4c32)c1,106%
4,COc1ccc(CCNc2oc(/C=C/c3ccc(OC)c(OC)c3)nc2C#N)cc1,90%
5,COc1ccc(N2CCN(CCCNC(=O)c3ccc4nc(N5CCCCC5)sc4c3)CC2)cc1,78%
6,COc1ccc(CNC(=O)CCCN2C(=O)CCn3nc(-c4cn(C)c5ccccc45)cc32)cc1,88%
7,CC(C)(C)OC(=O)N1CCC(c2c(C(=O)N3CCN(c4ccccn4)CC3)cnn2-c2ccc(F)cc2F)CC1,79%
8,CNC(=O)C1CCC(Cn2c(=O)[nH]c3ccsc3c2=O)CC1 (stereo not given),99%
9,Cc1ccc(-c2nc3c(C)cccn3c2Nc2ccccc2C)s1,0% (active)
10,COc1ccc(C)cc1NC(=O)C1COc2ccccc2C1 (stereo not given),83%
11,Cc1cccc(N2CCN(S(=O)(=O)c3ccc4oc(=O)c5ncn(C)c5c4c3)CC2)c1C,77%
12,Cc1ccc(NC(=O)CSc2nc3c(oc4ccccc43)c(=O)n2-c2ccc(F)cc2)c(C)c1,67%
13,Cc1ccc(CCNC(=O)CCc2cn(Cc3ccccc3C)c3ccccc23)cc1,68%
14,COCCNc1nc2c(S(=O)(=O)c3ccc(C)c(C)c3)nnn2c2ccc(Cl)cc12,89%
15,COc1ccc(NC(=O)Cc2csc(C)n2)cc1,47%
16,CCCCc1c(C)nc2c(-c3ccc(Cl)cc3)c(C)[nH]n2c1=O,-2% (active)
17,O=C(c1cc2ccccc2oc1=O)N(Cc1ccc2c(c1)OCO2)CC1CCCO1 (stereo not given),42% (active)
18,Cc1ccc(Cl)cc1-n1c(SCC(=O)NCc2ccccc2)nc2n[nH]c(C)c2c1=N,81%
19,Cc1cccc(C(=O)NCc2nnc(SCC(=O)Nc3ccccc3F)n2-c2ccccc2)c1,72%
20,CCC(=O)N1CCc2cc(S(=O)(=O)NC(CC(C)C)C(=O)NCc3ccc(C)cc3)ccc21 (stereo not given),97%
21,Cc1nn2c(-c3ccco3)ccnc2c1-c1ccc(Cl)cc1,94%
